This is a sample that favours compounds with a hit; in the whole collection about 3.9% have one here.
Platelet DG rel: modulates dense granule release in human platelets; inhibition, %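 (compounds screened at 7.5 µM in platelet-rich plasma)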; 0.22% of 300,000 active; human platelet-rich plasma, SFLLRN dense granule ATP release, luminescence;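 active = mean replicate score, as percent of positive control, at or above 50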
PHOSPHO1 block: inhibitors of human PHOSPHO1 phosphatase; Q8TCT1; recombinant PHOSPHO1, absorbance phosphatase assay; inhibition, % at 13.3 µM; 1.1% of 290,000 active; AID 1565; in the data active = inhibition above about 60%
Target sequence (Q8TCT1 whole entry, looked up): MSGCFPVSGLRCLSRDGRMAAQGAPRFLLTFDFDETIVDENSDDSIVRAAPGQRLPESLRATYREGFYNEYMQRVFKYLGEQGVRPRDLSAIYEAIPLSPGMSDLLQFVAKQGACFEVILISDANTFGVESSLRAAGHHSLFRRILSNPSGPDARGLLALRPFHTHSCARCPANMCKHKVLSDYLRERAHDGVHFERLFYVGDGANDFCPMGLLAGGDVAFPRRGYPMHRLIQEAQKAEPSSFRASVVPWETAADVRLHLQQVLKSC
Rtt109 Vps75: blocks Candida albicans Rtt109/Vps75 acetyltransferase activity; Q5AAJ8; purified Rtt109/Vps75, ThioGlo CoA-SH fluorescence, 4 h; inhibition, % at 34.9 µM; 0.16% of 330,000 active;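 active = inhibition of at least 50% in every replicate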
Target sequence (Q5AAJ8 whole entry, looked up): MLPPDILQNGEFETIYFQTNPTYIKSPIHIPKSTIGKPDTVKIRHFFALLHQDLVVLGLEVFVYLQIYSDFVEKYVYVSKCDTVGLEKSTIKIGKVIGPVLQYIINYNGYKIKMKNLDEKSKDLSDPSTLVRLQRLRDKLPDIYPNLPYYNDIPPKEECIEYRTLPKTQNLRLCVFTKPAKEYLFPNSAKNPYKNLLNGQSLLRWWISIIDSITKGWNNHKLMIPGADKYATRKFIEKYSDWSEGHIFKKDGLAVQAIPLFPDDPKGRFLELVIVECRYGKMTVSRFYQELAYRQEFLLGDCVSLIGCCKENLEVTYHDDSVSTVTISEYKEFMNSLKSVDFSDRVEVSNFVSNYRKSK
TPT1 inh: blocks Candida albicans tRNA 2'-phosphotransferase. recombinant caTPT1, FP RNA substrate dephosphorylation. inhibition, % at 5 µM. 0.81% of 300,000 active. AID 1962;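 active = inhibition above the mean of all tested compounds plus 3 SD, set per screening campaign, cut at about 24% in these data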
WT yeast gro inh: growth inhibition of WT yeast, mitochondrial fusion screen. 2.1% of 190,000 active. inhibition, % at 10 µM. mitochondrial fusion phenotypic screen, WT strain. AID 1362; in the data active = inhibition above about 58%; tested in S. cerevisiae
SKKanGAS inh: SKKanGAS growth inhibition. S. pyogenes SKKanGAS, kanamycin growth, BacTiter-Glo, 6 h. inhibition, % at 7.5 µM. 1.3% of 300,000 active. AID 1662;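 active = mean replicate score, as percent of positive control median, at least 50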;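 also: strain carries kanamycin resistance gene driven by streptokinase promoter and grows in 40 µg/ml kanamycin; loss of luminescence reflects streptokinase promoter inhibition or plain growth inhibition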
Hits are given with their value; 0 = inactive; - = no result given.

SMILES	Platelet DG rel	PHOSPHO1 block	Rtt109 Vps75	TPT1 inh	WT yeast gro inh	SKKanGAS inh
CCOc1ccc(NC(=S)/C(=C(\[O-])c2ccc(C)c([N+](=O)[O-])c2)[n+]2ccccc2)cc1	0	93	0	0	0	0
Cc1ccc(C(=O)Nc2ccccc2N2CCCC2)s1	-	-	0	-	-	-
CC(=O)c1sc(C(C)(C)C)cc1NC(=O)c1ccccc1C(=O)O	0	0	0	0	-	0
O=C(N/N=C/C=C/c1ccco1)c1ccncc1	0	0	0	0	-	0
CC(=O)Nc1ccc(S(=O)(=O)N(C)CC(=O)NNc2c(F)c(F)cc(F)c2F)cc1	-	-	0	-	-	-
Cc1nc(N2N=C3/C(=C/c4ccc(F)cc4)CCCC3C2c2ccc(F)cc2)sc1C(=O)N(C)C (centres undefined)	0	0	0	0	74	0
CCc1cc(C(=O)NNC(=S)NCc2ccccc2)cs1	0	91	0	0	0	0
CC(C)Nc1nc(NC(C)(C)C)nc(Oc2ccc(=O)n(-c3ccccc3)n2)n1	60	0	0	0	0	0
CC(C)(C)c1ccccc1NC(=S)NCc1ccccc1	0	0	0	0	63	0
Cc1ccc(N2CC(C(=O)N(C)CC(=O)Nc3ccc(Cl)c(C(F)(F)F)c3)CC2=O)cc1 (centres undefined)	0	-	0	0	-	0
COc1ccc(NC2CCCN(C(=O)CN3CCOC3=O)C2)cc1 (centres undefined)	0	0	0	0	-	0
CCN1C(=O)/C(=C2/C=Cc3ccccc3N2C)OC1=S	0	65	0	0	0	0
O=C(Cn1cnc2c(cnn2-c2ccc(F)cc2)c1=O)OCc1ccccc1	53	0	0	0	0	0
CCc1ccccc1N(CC)C(=O)CCc1nc(-c2ccc(C)cc2)no1	0	0	0	0	72	0
CN(C)c1ccc(NC(=O)/C=C/c2ccccc2Cl)cc1	0	0	56	0	0	0
O=C(Cc1ccc(S(=O)(=O)N2CCOCC2)s1)N1CCN(S(=O)(=O)c2cccc(Cl)c2)CC1	0	-	0	0	-	0
CCC(C)(O)c1[nH]c2ccc(C(F)(F)F)cc2c1C (centres undefined)	0	0	0	0	-	0
CCOc1ccc(NC(=O)c2cc(C3CC3)nc3c2cnn3C(C)C)cc1OC	-	-	0	-	-	-
C=CCNC(=S)N(CC)c1cccc2ccccc12	0	0	0	0	61.7	0
CC(C)=CCc1c(-c2ccc(O)cc2O)oc2cc3c(c(O)c2c1=O)C=CC(C)(C)O3	0	-	-	0	-	107
O=C(O)CC(NC(=O)CCc1ccccc1)c1ccc(Cl)cc1 (centres undefined)	0	0	0	0	-	0
Cc1ccccc1C(=O)O/N=C(\N)c1ccc([N+](=O)[O-])cc1	0	0	0	0	-	0
CC1CCCCC12NC(=O)N(CC(=O)N1CCN(C(=O)c3ccco3)CC1)C2=O (centres undefined)	-	-	0	-	-	-
Brc1ccccc1C1=Nn2c(nnc2-c2ccccc2)SC1	0	83.3	0	0	0	0
C(=N\N1CCN(C2c3ccccc3-c3ccccc32)CC1)/c1ccccn1	0	0	0	0	67	0
SMILES	Platelet DG rel	PHOSPHO1 block	Rtt109 Vps75	TPT1 inh	WT yeast gro inh	SKKanGAS inh
O=C(COC(=O)c1cnccn1)c1ccc([N+](=O)[O-])cc1	0	0	137	0	-	0
Cc1coc(C)c1C(=O)CC1(O)C(=O)Nc2cc(Cl)cc(Cl)c21 (centres undefined)	0	0	0	0	67	0
Cc1cccc(/C(N)=N/OC(=O)c2ccoc2C)c1	0	0	0	0	-	0
CC1CCCCN1C(=S)NCCc1ccccc1 (centres undefined)	-	88.1	0	0	0	0
Cc1cccc(Nc2nc(N)c([N+](=O)[O-])c(N3CC(C)OC(C)C3)n2)c1 (centres undefined)	0	0	0	0	-	0
CCC(C(=O)NC(CC(=O)O)c1ccc(Cl)cc1)c1ccccc1 (centres undefined)	0	0	0	0	-	0
CCc1cc(-c2n[nH]c(=S)n2Cc2ccccc2)cs1	0	92	0	0	65	0
Cc1ccccc1NCc1ccc(O)c2ncccc12	0	71	-	0	0	0
Cc1ccc(C)c(NC(=S)NC(NC(=O)/C=C/c2ccccc2)C(Cl)(Cl)Cl)c1 (centres undefined)	0	0	0	0	0	0
Nc1cc(S(=O)(=O)Nc2ccccc2Cl)ccc1N1CCCCC1	-	-	0	-	-	-
CC1CC(=O)NN=C1c1ccc(N(C)C)c([N+](=O)[O-])c1 (centres undefined)	82.1	0	0	0	0	0
COc1ccccc1OCCCn1cc(C#N)c2ccccc21	0	0	0	0	0	0
CC1=C(OC(=O)c2ccccc2)C(C)(C)C(c2ccc(Br)cc2)OC1=O (centres undefined)	0	0	0	0	66	0
CC1CC(C)CN(Cc2nc(N)nc(Nc3ccccc3)n2)C1 (centres undefined)	0	0	0	0	0	0
CCOC(=O)c1c(C)[nH]c(N=Nc2cccc(OC)c2)c1C	0	0	0	0	0	0
CCOc1cc(N2CCOCC2)c(OCC)cc1NC(=O)[C@H](C)N1C(=O)C2CC=CCC2C1=O (some centres undefined)	0	62.9	0	0	0	0
CC(=O)CCc1oc2c([N+](=O)[O-])cccc2c1-c1ccc(C)o1	0	0	0	0	69	0
Cc1ccc(-n2nc3c(=O)n(CCCC(=O)NCc4ccco4)nc(C)c3c2C)cc1	0	64	0	0	-	0
O=C(COc1cccc(Br)c1)NN=C1c2ccccc2-c2ccccc21	0	0	0	0	0	0
COc1ccccc1/C=C1\SC(=S)N(Nc2nc(C)cc(C)n2)C1=O	0	0	0	0	0	0
CCN(Cc1nc(-c2ccc(OC)cc2)no1)C(=O)c1ccoc1C	0	0	0	0	-	0
O=C(COC(=O)c1ccccc1-n1cnnn1)c1ccc(F)cc1	0	-	0	0	-	0
O=C(/C=C/c1ccccc1)NC(NC(=S)Nc1cccc(O)c1)C(Cl)(Cl)Cl (centres undefined)	0	0	0	0	0	0
O=C(CCC(=O)Nc1cccc(Cl)c1)N/N=C/c1cc([N+](=O)[O-])ccc1O	0	0	0	0	0	100
CCCCN1/C(=C/c2ccc3ccccc3[n+]2CC)Sc2ccccc21	0	0	0	-	0	0
SMILES	Platelet DG rel	PHOSPHO1 block	Rtt109 Vps75	TPT1 inh	WT yeast gro inh	SKKanGAS inh
O=C(COC(=O)c1cn(-c2ccccc2)nc1-c1cccs1)NC1CC1	0	65	0	0	0	0
Cc1ccc(SCC(=O)OCC(=O)NC2(C#N)CCCCC2)cc1	0	0	0	-	-	0
Cc1[nH]n(-c2ccccc2)c(=O)c1N=Nc1ccccc1O	0	0	0	-	0	68
Oc1ccccc1C(Nc1nccs1)c1ccc2cccnc2c1O (centres undefined)	0	0	0	0	-	74.9
O=C(CSc1nc(C(F)(F)F)cc(=O)[nH]1)Nc1ccc2c(c1)OCCO2	0	-	0	0	-	0
C=CCN1CN(S(=O)(=O)c2cccc(Cl)c2)c2nc3ccccc3nc21	0	0	0	0	-	0
